Structures are written as SMILES. This is part of a sample that, as a whole, favours compounds with a hit. Of some 83,000 tested, about 20% had one in any assay.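 Treatment: one concentration, 48 hours, 96-well format. Scoring: percent growth, with anything below 10 considered active.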 Activity calls are given as the source filed them.

This test relates to M14 melanoma. The test can be described thus: NCI-60 one-dose screen, 48 h (100 = growth as untreated, 0 = no growth, -100 = all killed). The note with it: 10 µM unless noted.
On to `COc1c(Cl)cc(Cl)cc1Cl`, for which the growth is 116% (inactive).
In the case of `COc1ccc(-c2nn(-c3ccccc3)cc2/C=C/C(=O)OCc2cn(-c3ccc(F)c(Cl)c3)nn2)cc1` it was 97.6% (inactive); in that of `COc1ccc2c(c1)C(=O)/C(=C/c1cccc(OCC(=O)Nc3nc4c(s3)CCCC4)c1)O2`, -27.4% (active); in that of `CCN(CC)CC(C)Nc1ccc([N+](=O)[O-])c2sc3ccccc3c(=O)c12` (stereo not given), 44.9% (inactive).
As for `Cc1nn(-c2ccccc2)c2nc(C)n(-c3ccc(Br)cc3)c(=O)c12`, the figure is 9.88% (active); as for `OC(c1cc(-c2ccccc2)nc2ccc(Cl)cc12)C1CCCCN1` (stereo not given), -66.3% (active).
On to `COc1ccc(S(=O)(=O)NCCNc2nccc(-c3c(-c4cccc([N+](=O)[O-])c4)nc4sccn34)n2)cc1`, for which the growth was 102% (inactive).
Consider `COc1ccc(Cl)cc1Nc1nc(C(F)(F)F)ccc1C(=O)N/N=C/c1cccnc1`, for which the growth is 52.9% (inactive).
As for `COc1ccc(-c2nn(-c3ccccc3)cc2/C=C2\SC(=O)NC2=O)cc1`, the figure is 102% (inactive).
As for `Cc1ccc2c(c1)C(=O)c1c-2c(OCCCN(C)C)nc2ccccc12`, the figure is -82.2% (active); as for `Cc1ccc(-c2nc(/C=N/Nc3cc(C)nc4ccc(Br)cc34)c(C)o2)cc1`, -50.2% (active); as for `CCCCNP1(NCCCC)=NP(NCCCC)(NCCCC)=NP(NCCCC)(NCCCC)=NP(NCCCC)(NCCCC)=N1`, 11.8% (inactive).
With `COc1ccc(-n2cc(-c3ccccc3)c3c(SCC(=O)N/N=C/c4ccc([N+](=O)[O-])cc4)ncnc32)cc1`, the growth was 108% (inactive).
In the case of `Nc1cccc(-c2nc3sccn3c2-c2ccnc(NCCCNS(=O)(=O)c3ccc(C(F)(F)F)cc3)n2)c1` it was 9.8% (active); in that of `CCN(CC)CC(O)c1cc(-c2ccc(Cl)cc2)nc2c(C)c(Cl)ccc12` (stereo not given), -98.5% (active); in that of `O=C1/C(=C/c2ccc(F)cc2)CN(C(=O)CCN2CCC(=NO)CC2)C/C1=C\c1ccc(F)cc1`, -10.6% (active).
As for `CC(C)C1=C[C@@]23CC[C@@H]4[C@](C)(CCC[C@@]4(C)C(=O)OCC#CCN4CCCC4)[C@H]2C[C@@H]1[C@H]1C(=O)OC(=O)[C@H]13`, the figure is 96.6% (inactive).
In the case of `Cc1ccc2c(c1)C(=O)/C(=C/c1ccc(OCC(=O)c3ccccc3)cc1)O2` it was 95.8% (inactive).
Consider `Cc1ccc2c(c1)n([O-])c1cc(Cl)ccc1[n+]2=O`, for which the growth was 99% (inactive).
As for `COc1ccccc1/C=C(/C(=O)c1ccccc1)c1ccccc1`, the figure is 101% (inactive).
As for `COc1nc2c(cc1S(=O)(=O)c1ccccc1)CCc1c-2cnn1-c1ccc(Cl)cc1`, the figure is 97.5% (inactive); as for `CNc1cc2nc3cc(NC)c(C)cc3cc2cc1C`, 24.8% (inactive).
As for `Nc1c(C(=O)Nc2ccccc2)sc2nc3c(cc12)CN(CCc1ccccc1)CC3`, the figure is 108% (inactive); as for `CC(C)[C@@H]1CC[C@]2(C(=O)NCCCCN=C(N)N)CC[C@]3(C)[C@H](CC[C@@H]4[C@@]5(C)CCC(=O)C(C)(C)[C@@H]5CC[C@]43C)[C@@H]12`, 71.2% (inactive); as for `CCOC(=O)c1cnc2ccc(Br)cc2c1Nc1cccc(S(=O)(=O)NC)c1`, 114% (inactive).

The record behind these values is PubChem BioAssay (NCI).
